Source: PubChem BioAssay (Tox21)
Results filed as inconclusive are left out. A number with no mark means an inactive call. Calls come from the whole dose curve; as a rule, active = well fitted cell-killing curve with a large enough effect in the repeat runs; inconclusive = weak or mixed curves, or effect the other way; inactive = no such curve, though single readings can be large or run the other way.

assay: qHTS assay to identify small molecule agonists of the farnesoid-X-receptor (FXR) signaling pathway - cell viability counter screen (AID 743218); conditions: FXR-bla HEK293T viability, CellTiter-Glo luminescence, 16 h; series mostly up to 62.6 µM; viability change, negative = cytotoxic: at the top concentration; note: nearly all actives have a fitted effect of over 45% in size
Description: U.S. Tox21 Program National Center for Advancing Translational Sciences [NCATS] NIH Chemical Genomics Center [NCGC] U.S. Environmental Protection Agency [EPA] National Institutes of Environmental Health Sciences [NIEHS] National Toxicology Program [NTP] U.S. Food and Drug Administration [FDA] Tox21 Assay Overview: The farnesoid-X-receptor (FXR), a nuclear hormone receptor, is highly expressed in liver, intestine, kidney and adrenal cortex. Natural ligands of FXR are the bile acids (Cholic acid, Chenodeoxy cholic acid etc). FXR is an important regulator of diverse metabolic pathways, including the bile acid homeostasis, lipid and glucose metabolisms. FXR regulates the expression of target genes by binding either as a monomer or as a heterodimer with the retinoid X receptor (RXR). Numerous studies have reported that FXR exerts protective function during cholestasis, diabetes, liver regeneration, and cancer. To identify compounds that activate FXR signaling, GeneBLAzer FXR-UAS-bla HEK 293T cell line (Invitrogen, Carlsbad, CA) containing a beta-lactamase reporter gene under the control of a UAS response element was used to screen the Tox21 10K compound library. The cytotoxicity of the Tox21 compound library against the FXR-bla cell line was tested in parallel by measuring the cell viability using CellTiter-Glo assay in the same wells.
Tox21 Assay Protocol Summary: FXR-bla cells were dispensed at 5000 cells/5uL/well in 1536-well black wall/clear bottom plates using a Multidrop Combi (Thermo Fisher Scientific, Waltham, MA) dispenser. After the assay plates were incubated at 37 C and 5% CO2 for 5 h, 23 nL of compounds dissolved in DMSO, positive controls or DMSO only was transferred to the assay plate by a Pintool station (Kalypsys, San Diego, CA). The assay plates were incubated at 37C for 16 h. After 1 uL of LiveBLAzerTM B/G FRET substrate was added using a Bioraptr Flying Reagent Dispenser (FRD) workstation (Beckman Coulter, Indianapolis, IN), the plates were incubated at room temperature for 2 h, and fluorescence intensity was measured by an Envision plate reader (PerkinElmer, Shelton, CT). For cell viability readout that measures cytotoxicity, 4uL/well of CellTiter-Glo reagent was added into the assay plates using a Bioraptr FRD. After 30 min incubation at room temperature, the luminescence intensity in the plates was measured using a ViewLux plate reader (PerkinElmer).
% is set by controls: 0 for no effect and ±100 for the full control effect.

SMILES | viability change, negative = cytotoxic
Nc1nc(Cl)cc(Cl)n1 | 14.9%
N#Cc1ccccc1C#N | 5.75%
COc1cc(S(N)(=O)=O)cc(C(=O)O)c1OC | 16.2%
COc1ccccc1N1CCN(CC(O)COc2cc(OC)c(OC)c(OC)c2)CC1 (stereo not given) | -8.74%
Cc1ccc(O)c([N+](=O)[O-])c1 | 7.79% [at 81.1 µM]
Cc1ccc2ccccc2n1 | -2.54%
BrCCOc1ccccc1 | 1.2% [at 81.1 µM]
C=CC(=O)OCC[N+](C)(C)C | 1.37% [at 81.1 µM]
C=C(C)C(=O)OCCCC | 20.8% [at 81.1 µM]
CCCCOCCCC | 2.72%
CC12CCCC=C1C(=O)OC2=O (stereo not given) | -8.41%
Cc1cc(C)c(N)c(Cl)c1 | -9.75%
CC(C)CC(O)Cc1ccccc1 (stereo not given) | 1.05%
C=COCCCCO | 1.56%
C=CCOC(=O)CCCCCCCC | 7.37% [at 81.1 µM]
Nc1ccc(C(=O)NCC(=O)O)cc1 | 4.85%
CC(C)(C)C(=O)NCCCC(=O)O | 8.57%
CCCCCC(CC)OC(=O)CCCOc1ccc(Cl)cc1Cl (stereo not given) | 19%
CC(C)(Sc1cc(C(C)(C)C)c(O)c(C(C)(C)C)c1)Sc1cc(C(C)(C)C)c(O)c(C(C)(C)C)c1 | -0.712%
CCCCN1C(=O)c2ccccc2C1=O | 6.31% [at 81.1 µM]

SMILES | viability change, negative = cytotoxic
CCCCCCCCOCCC#N | 19.6%
CCO[Si](CC(C)C)(OCC)OCC | -21.5%
CC(=O)SC[C@@H](C)C(=O)N1CCC[C@H]1C(=O)N[C@@H](Cc1ccccc1)C(=O)O | 7.14%
CCN1CCN(C(=O)N[C@@H](C(=O)N[C@@H]2C(=O)N3[C@@H]2SC(C)(C)[C@H]3C(=O)O)c2ccccc2)C(=O)C1=O | 2.25%
CC1=C(O)C(=O)CO1 | 7.77%
Cc1ccc(Br)cc1 | 6.64%
COC(C)(C)CC(C)=O | -8.94%
Cc1ccc(O)c(C(=O)c2ccccc2)c1 | 8.26% [at 81.1 µM]
Clc1ccc2c(c1)Nc1ccccc1S2 | -2.37%
N#CC1(N)CCCCC1 | 0.127% [at 81.1 µM]
C/C(Cl)=C/CCl | 5.65% [at 81.1 µM]
C=CCCCCCCCCCCCCCC | -4.19% [at 29.1 µM]
CC(=O)c1ccc2ccc3ccccc3c2c1 | 4.21%
CC(C)c1cc(C(C)C)cc(C(C)C)c1 | 2.02%
CC(C)(O)c1ccc(C(C)(C)O)cc1 | -0.197%
CC(=O)/C=C/C=C1/C2CCC(C2)C1(C)C (stereo not given) | -2.58%
CN1CCN(C(=O)C2CCCCC2)CC1 | 2.92%
O=C(O)P(=O)(O)O | -0.545%
COc1cc2nc(N3CCN(C(=O)C4CCCO4)CC3)nc(N)c2cc1OC (stereo not given) | 6.81%
C=CCCCCCCCCOC(C)=O | 7.43%
